Assay results reported in PubChem BioAssay (NCI).
Compounds without any hit were thinned out: in the full panel of roughly 79,000, 15% have a hit. The source made the active and inactive calls. Cut-off read from the data, not from the text of the source: active = growth inhibition above about 70%; inactive = the rest.

How the values were obtained:
[1] = NCI Yeast Anticancer Drug Screen. Data for the rad52 strain (AID 147);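 note: 0% = growth of vehicle-treated control cultures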; conditions: S. cerevisiae rad52 mutant growth inhibition, stronger effect = higher value
How it was run: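 Inhibition of yeast growth, referenced to vehicle controls, was the measured output for a strain with defective DNA damage repair.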

[2] = NCI Yeast Anticancer Drug Screen. Data for the wt1 strain (AID 149);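 note: 0% = growth of vehicle-treated wt1 cultures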; conditions: S. cerevisiae wt1 strain (SPY 50644) growth inhibition, stronger effect = higher value
How it was run: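 Yeast wt1 strain exposed to compounds; growth inhibition measured relative to vehicle-treated controls.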

[3] = NCI Yeast Anticancer Drug Screen. Data for the rad50EPP+ strain (AID 151);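 note: 0% = growth of vehicle-treated control cultures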; conditions: S. cerevisiae rad50 mutant strain, stronger effect = higher value
How it was run: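 Genetically defined yeast (rad50EPP+, DNA damage repair alteration) is grown with compound, and inhibition of growth is expressed relative to vehicle-treated controls.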

[4] = NCI Yeast Anticancer Drug Screen. Data for the rad50 strain (AID 155);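 note: 0% = growth of vehicle-only cultures of the same strain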; conditions: S. cerevisiae rad50 strain growth inhibition, stronger effect = higher value
How it was run: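 Yeast carrying a defined DNA repair defect were exposed to test compounds, and growth was compared with vehicle-treated controls to give percent inhibition.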

[5] = NCI Yeast Anticancer Drug Screen. Data for the mec2-1 strain (AID 157); conditions: S. cerevisiae mec2-1 strain, stronger effect = higher value
How it was run: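 Each compound was tested on mec2-1 yeast, a strain altered in DNA damage repair or cell cycle control. Growth inhibition is reported relative to vehicle.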

[6] = NCI Yeast Anticancer Drug Screen. Data for the rad14 strain (AID 159);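 note: 0% = growth of vehicle-treated control cultures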; conditions: S. cerevisiae rad14 strain growth inhibition, stronger effect = higher value
How it was run: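 Yeast cells carrying a defined DNA-repair defect were exposed to compounds, and growth inhibition was calculated relative to vehicle-treated control cultures.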

[7] = NCI Yeast Anticancer Drug Screen. Data for the sgs1 mgt1 strain (AID 161);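 note: 0% = growth of cultures given vehicle only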; conditions: S. cerevisiae sgs1 mgt1 strain, stronger effect = higher value
How it was run: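 Test agents were incubated with a DNA-repair-mutant yeast strain. Growth was then read and compared against vehicle-treated controls.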

[8] = NCI Yeast Anticancer Drug Screen. Data for the CLN2oe strain (AID 163);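 note: 0% = growth of vehicle-only control cultures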; conditions: S. cerevisiae CLN2oe strain, stronger effect = higher value
How it was run: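 First, the altered yeast strain was treated with each compound; second, its growth was measured; finally, inhibition was derived by comparison with vehicle controls.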

[9] = NCI Yeast Anticancer Drug Screen. Data for the cln2 rad14 strain (AID 165);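 note: 0% = growth equal to vehicle treated cultures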; conditions: S. cerevisiae cln2 rad14 strain, stronger effect = higher value
How it was run: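 Test compounds were added to cln2 rad14 yeast cultures; inhibition of growth was then determined by comparison with vehicle treatment.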

[10] = NCI Yeast Anticancer Drug Screen. Data for the bub3 strain (AID 167); conditions: S. cerevisiae bub3 mutant strain, stronger effect = higher value
How it was run: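 Compounds were applied to a genetically altered yeast strain carrying a cell-cycle control defect. Growth inhibition was scored against vehicle-treated controls.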

[11] = NCI Yeast Anticancer Drug Screen. Data for the wt2 strain (AID 169);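 note: 0% = growth of vehicle-treated yeast cultures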; conditions: S. cerevisiae wt2 strain growth inhibition, stronger effect = higher value
How it was run: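 The panel's yeast strains carry defined changes in DNA repair or cell cycle genes. Each strain is grown with compound, and growth loss is scored relative to vehicle.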

[12] = NCI Yeast Anticancer Drug Screen. Data for the mlh1 strain (AID 171);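 note: 0% = growth of vehicle-treated control cultures of the same strain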; conditions: S. cerevisiae mlh1 strain growth inhibition, stronger effect = higher value
How it was run: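 Inhibition values reflect reduced yeast growth in the presence of compound, referenced to vehicle controls, using a strain chosen for its alteration in DNA repair or cell cycle control.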

[13] = NCI Yeast Anticancer Drug Screen. Data for the mlh1 rad18 strain (AID 175); conditions: S. cerevisiae mlh1 rad18 strain growth inhibition, stronger effect = higher value
How it was run: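 Inhibition values reflect reduced growth of mutant yeast versus vehicle-treated controls following compound exposure; the mutations affect DNA damage repair.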

[14] = NCI Yeast Anticancer Drug Screen. Data for the rad18 strain (AID 177); conditions: S. cerevisiae rad18 mutant growth inhibition, stronger effect = higher value
How it was run: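 Steps: expose repair-mutant yeast to compound; measure growth; express as inhibition relative to vehicle control.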

[15] = NCI Yeast Anticancer Drug Screen. Data for the sgs1 strain (AID 173);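 note: 0% = growth of vehicle-only control cultures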; conditions: S. cerevisiae sgs1 mutant, stronger effect = higher value
How it was run: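 Vehicle-treated cultures served as reference for growth inhibition of a yeast strain altered in DNA damage repair or cell cycle control after compound exposure.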

[16] = at 5.0 µM (retest, dose inferred, filed as 0.5)
[17] = at 50.0 µM (retest, dose inferred, filed as 5.0)

Measured: growth inhibition

BrC/C=C/C[P+](c1ccccc1)(c1ccccc1)c1ccccc1
inactive: [1]; at 1.2 µM 8% | [1]; at 3.7 µM 27% | [2]; at 1.2 µM 4% | [2]; at 3.7 µM 9% | [3]; at 1.2 µM -12% | [3]; at 3.7 µM -14% | [3]; at 11.0 µM -8% | [3]; at 33.0 µM 45% | [4]; at 1.2 µM 7% | [4]; at 3.7 µM 13% | [5]; at 1.2 µM 5% | [5]; at 3.7 µM 12% | [5]; [16] 23% | [5]; [17] 23% | [6]; at 1.2 µM 5% | [6]; at 3.7 µM 7% | [7]; [16] 18% | [7]; [17] 18% | [8]; at 1.2 µM -3% | [8]; at 3.7 µM 10% | [9]; [16] 47% | [9]; [17] 47% | [10]; at 1.2 µM -5% | [10]; at 3.7 µM -7% | [10]; [16] 18% | [10]; [17] 18% | [11]; at 1.2 µM 3% | [11]; at 3.7 µM 9% | [12]; at 1.2 µM -5% | [12]; at 3.7 µM 1% | [13]; [16] 43% | [13]; [17] 43% | [14]; at 1.2 µM 9% | [14]; at 3.7 µM 33%
active: [1]; at 11.0 µM 96% | [1]; at 33.0 µM 98% | [1]; at 100.0 µM 99% | [2]; at 11.0 µM 94% | [2]; at 33.0 µM 98% | [2]; at 100.0 µM 98% | [3]; at 100.0 µM 91% | [4]; [16] 79% | [4]; at 11.0 µM 93% | [4]; at 33.0 µM 98% | [4]; [17] 79% | [4]; at 50.0 µM 90% | [4]; at 100.0 µM 98% | [5]; at 11.0 µM 96% | [5]; at 33.0 µM 98% | [5]; at 50.0 µM 92.9% | [5]; at 100.0 µM 99% | [6]; at 11.0 µM 96% | [6]; at 33.0 µM 99% | [6]; at 100.0 µM 99% | [7]; at 50.0 µM 92% | [8]; at 11.0 µM 94% | [8]; at 33.0 µM 98% | [8]; at 100.0 µM 99% | [9]; at 50.0 µM 87.7% | [10]; at 11.0 µM 94% | [10]; at 33.0 µM 98% | [10]; at 50.0 µM 88.7% | [10]; at 100.0 µM 98% | [11]; at 11.0 µM 95% | [11]; at 33.0 µM 98% | [11]; at 100.0 µM 99% | [12]; at 11.0 µM 83% | [12]; at 33.0 µM 98% | [12]; at 100.0 µM 99% | [13]; at 50.0 µM 87.7% | [14]; at 11.0 µM 96% | [14]; at 33.0 µM 98% | [14]; at 100.0 µM 98%

CCOC(=O)C1=C(C)NC(C)=C(C(=O)OCC)C1c1cccc([N+](=O)[O-])c1
inactive: [1]; at 1.2 µM -90% | [1]; at 3.7 µM -81% | [1]; at 11.0 µM -35% | [1]; at 33.0 µM 17% | [2]; at 1.2 µM -53% | [2]; at 3.7 µM -41% | [2]; at 11.0 µM -22% | [2]; at 33.0 µM 37% | [3]; at 1.2 µM -54% | [3]; at 3.7 µM -78% | [3]; at 11.0 µM -91% | [3]; at 33.0 µM -93% | [3]; at 100.0 µM -103% | [4]; at 1.2 µM -39% | [4]; at 3.7 µM 0% | [4]; [16] 34% | [4]; at 11.0 µM 31% | [4]; at 33.0 µM 65% | [5]; at 1.2 µM -36% | [5]; at 3.7 µM -16% | [5]; [16] 35% | [5]; at 11.0 µM -10% | [5]; at 33.0 µM 30% | [5]; at 50.0 µM 37.1% | [6]; at 1.2 µM -39% | [6]; at 3.7 µM -32% | [6]; at 11.0 µM -17% | [6]; at 33.0 µM 25% | [7]; [16] -15% | [7]; [17] 22% | [8]; at 1.2 µM -31% | [8]; at 3.7 µM -34% | [8]; at 11.0 µM -23% | [8]; at 33.0 µM 31% | [9]; [16] 45% | [9]; [17] 54% | [10]; at 1.2 µM -21% | [10]; at 3.7 µM -5% | [10]; [16] 29% | [10]; at 11.0 µM 4% | [10]; at 33.0 µM 22% | [10]; [17] 40% | [11]; at 1.2 µM -43% | [11]; at 3.7 µM -44% | [11]; at 11.0 µM -13% | [11]; at 33.0 µM 45% | [12]; at 1.2 µM -74% | [12]; at 3.7 µM -39% | [12]; at 11.0 µM -29% | [12]; at 33.0 µM 51% | [15]; at 1.2 µM -18% | [15]; at 3.7 µM -14% | [15]; at 11.0 µM 13% | [15]; at 33.0 µM 60% | [13]; [16] 30%
active: [1]; at 100.0 µM 73% | [2]; at 100.0 µM 88% | [4]; [17] 80% | [4]; at 50.0 µM 90.8% | [4]; at 100.0 µM 88% | [5]; [17] 76% | [5]; at 100.0 µM 83% | [6]; at 100.0 µM 88% | [8]; at 100.0 µM 87% | [10]; at 100.0 µM 73% | [11]; at 100.0 µM 92% | [12]; at 100.0 µM 86% | [15]; at 100.0 µM 86% | [13]; [17] 75% | [13]; at 50.0 µM 90.7%

Cc1ccc(P(c2ccc(C)cc2)c2ccc(C)cc2)cc1
inactive: [1]; at 1.2 µM -11% | [1]; at 3.7 µM -12% | [1]; at 11.0 µM 1% | [1]; at 33.0 µM 11% | [1]; at 100.0 µM 23% | [2]; at 1.2 µM -25% | [2]; at 3.7 µM -12% | [2]; at 11.0 µM -5% | [2]; at 33.0 µM 1% | [2]; at 100.0 µM 7% | [3]; at 1.2 µM -7% | [3]; at 3.7 µM -10% | [3]; at 11.0 µM -12% | [3]; at 33.0 µM -23% | [3]; at 100.0 µM -34% | [6]; at 1.2 µM -34% | [6]; at 3.7 µM -41% | [6]; at 11.0 µM -40% | [6]; at 33.0 µM -31% | [6]; at 100.0 µM -31% | [8]; at 1.2 µM 8% | [8]; at 3.7 µM 4% | [8]; at 11.0 µM 4% | [8]; at 33.0 µM 10% | [8]; at 100.0 µM 18% | [12]; at 1.2 µM -30% | [12]; at 3.7 µM -36% | [12]; at 11.0 µM -16% | [12]; at 33.0 µM -6% | [12]; at 100.0 µM 13% | [15]; at 1.2 µM -27% | [15]; at 3.7 µM -27% | [15]; at 11.0 µM 4% | [15]; at 33.0 µM 18% | [15]; at 100.0 µM 39% | [14]; at 1.2 µM -1% | [14]; at 3.7 µM -4% | [14]; at 11.0 µM 9% | [14]; at 33.0 µM 28% | [14]; at 100.0 µM 34%

Clc1ccc(C(c2ccc(Cl)cc2)N2CCNCC2)cc1
active: [1]; at 100.0 µM 98% | [2]; at 100.0 µM 98% | [4]; [17] 95% | [4]; at 50.0 µM 92% | [4]; at 100.0 µM 97% | [5]; [16] 70% | [5]; [17] 96% | [5]; at 50.0 µM 93%
inactive: [1]; at 1.2 µM 2% | [1]; at 3.7 µM -3% | [1]; at 11.0 µM -1% | [1]; at 33.0 µM 46% | [2]; at 1.2 µM 5% | [2]; at 3.7 µM 6% | [2]; at 11.0 µM 3% | [2]; at 33.0 µM 29% | [3]; at 1.2 µM 1% | [3]; at 3.7 µM 5% | [3]; at 11.0 µM 5% | [3]; at 33.0 µM 3% | [3]; at 100.0 µM -1% | [4]; at 1.2 µM -3% | [4]; at 3.7 µM -1% | [4]; [16] 38% | [4]; at 11.0 µM 6% | [4]; at 33.0 µM 67% | [5]; at 1.2 µM -19% | [5]; at 3.7 µM -19% | [5]; at 11.0 µM -10% | [5]; at 33.0 µM 49%
